Data reported in PubChem BioAssay AID686978 (National Center for Advancing Translational Sciences (NCATS), 2013).
Hit rate of the full screen: of about 420,000 compounds, about 64,000 (15%) were called active. About 27% were inconclusive and are not listed. Calls come from the whole dose curve; as a rule, active = well fitted inhibition curve with a large enough effect; inconclusive = small, poorly fitted or top-dose-only effect; inactive = flat fitted curve, though single readings scatter. A selection follows. Where a call stands in place of a potency, no number is given.

Assay: qHTS for Inhibitors of human tyrosyl-DNA phosphodiesterase 1 (TDP1): qHTS in cells in absence of CPT; note: nearly all actives have a fitted effect of over 55% in size
Details: DT40 Tdp1-/- hTDP1 cells, no CPT, ATP luminescence, 48 h; activity change, negative = growth inhibition: at 46.2 µM (top of the series)
In short: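 Chicken DT40 Tdp1-/- cells stably complemented with human TDP1 were seeded at 400 cells/well with DMSO in place of 20 nM camptothecin. After compound pinning, cells grew at least 48 hr at 37 °C; viability read by CellTiter-Glo luminescence.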
Potency is the fitted concentration of half-maximal effect.

| SMILES | Potency |
| --- | --- |
| CC1(C)CC(=O)C=C(NC2CC(C)(C)NC(C)(C)C2)C1 | inactive |
| COc1ccccc1N1CCN(C(=O)c2cc(=O)c3cc(C)cc(C)c3o2)CC1 | 0.0082 µM (active) |
| COc1ccc(/C=N/NC(=O)CNC(=O)c2ccc(S(=O)(=O)N3CCCC3)cc2)c(OC)c1 | inactive |
| CCC(O)CNc1nc(-n2nc(C)cc2C)nc2sc3c(c12)CC(C)(C)OC3 (stereo unspecified) | 10.3 µM (active) |
| CCOc1ccc(N=C2NC(=O)S/C2=C\c2ccc(O)cc2)cc1 | inactive |
| CN(C)c1ccc(N/C=C/C(=O)C(F)(F)F)cc1 | inactive |
| Cc1c2cnn(CC(=O)NCc3ccccn3)c(=O)c2c(C)n1Cc1ccc(Cl)cc1 | inactive |
| CN(C(=O)CN1C(=O)S/C(=C\c2ccccc2F)C1=O)C1CCS(=O)(=O)C1 (stereo unspecified) | inactive |
| Cc1cccc(C)c1NC(=O)NC1=CCCN1C | inactive |
| Cc1ccc(-n2c(C)cc(/C=N/Nc3ccc([N+](=O)[O-])cn3)c2C)c(C)c1 | 23.1 µM (active) |
| COc1ccc(OCc2cccc(C(=O)N3CCCC3)c2)cc1 | inactive |
| CCCNC(=O)NC(=O)COC(=O)CC(NC(N)=O)c1ccc(Cl)cc1 (stereo unspecified) | inactive |
| O=c1c2cc3c(=O)n(CC4CCCO4)c(=O)c3cc2c(=O)n1CC1CCCO1 (stereo unspecified) | inactive |
| Cc1cccc(CSc2nc3c(c(=O)n2C)SCC3)c1 | 14.6 µM (active) |
| Cc1ccccc1OCC(=O)Nc1ccc2c(c1)ncn2C | inactive |
| O=C(NCc1ccncc1)C(=O)NCC1OCCN1S(=O)(=O)c1ccc(Br)cc1 (stereo unspecified) | inactive |
| COc1cc(C(=O)Nc2ncccc2C)ccc1OCC(=O)N1CCOCC1 | inactive |
| Cc1ccsc1CN(C(=O)c1oc2ccc(Br)cc2c1C)C1CCS(=O)(=O)C1 (stereo unspecified) | 6.51 µM (active) |
| CCN(CC)C(=O)c1ccc(O)c(OC)c1 | inactive |
| COC(=O)[C@]1(C)N[C@H](CN(C)C(=O)c2ccc(C(C)(C)C)cc2)[C@@H]2C(=O)N(C)C(=O)[C@@H]21 | inactive |
| COc1ccc(-c2cc(C(=O)NC(C(=O)O)C(C)C)c(C)o2)cc1OC (stereo unspecified) | inactive |
| CC(C)Nc1ccc(-n2nc3ccccc3[n+]2[O-])cc1 | inactive |
| Fc1ccc(-c2ccc(-c3nn4c(-c5ccco5)nnc4s3)o2)cc1 | inactive |
| CCCCn1c(N)c(N(CCC(C)C)C(=O)COC(=O)c2cccnc2OCC)c(=O)[nH]c1=O | inactive |
| CN(C(=O)CC1C(=O)NCCN1Cc1ccc2ccccc2c1)C1CCOCC1 (stereo unspecified) | inactive |
| COc1ccc(C)cc1NC(=O)CCCN1C(=O)NC(C)(C)C1=O | inactive |

| SMILES | Potency |
| --- | --- |
| CCC(=O)Nc1ccc(C(=O)NNC(=O)c2ccc(Cl)cc2)cc1 | inactive |
| CCN(CC)C(=O)CN(c1cccc([N+](=O)[O-])c1)S(=O)(=O)c1ccccc1 | inactive |
| COc1ccc(C(=O)NCC(=O)N/N=C/c2ccc([N+](=O)[O-])o2)cc1OC | 5.17 µM (active) |
| COc1ccc(Cc2nnc(SCC(=O)Nc3ccc(C)c(Cl)c3)[nH]c2=O)cc1 | inactive |
| CCn1c(-c2ccoc2C)n[nH]c1=S | inactive |
| CCOc1ccc(CNC(=O)C2CCCN(S(=O)(=O)N(CC)c3ccc(OCC)cc3)C2)cc1 (stereo unspecified) | 20.6 µM (active) |
| COc1c(C(C)C)oc2cc3oc(=O)ccc3cc12 | inactive |
| CC1=C(C(=O)OC2CCCCC2)C(c2cccnc2)n2ncnc2N1 (stereo unspecified) | 20.6 µM (active) |
| COc1cccc2sc(NNC(=O)c3nc4ccccc4s3)nc12 | 6.51 µM (active) |
| Cc1cc(=O)n2nc(N3CCCC(C(=O)NCc4ccc(Cl)cc4)C3)sc2n1 (stereo unspecified) | inactive |
| O=C(Nc1ccccn1)C1CCN(S(=O)(=O)c2ccc3c(c2)OCCO3)CC1 | inactive |
| COc1cccc(N2CC(NC(=O)/C=C\c3ccccc3)CC2=O)c1 (stereo unspecified) | inactive |
| O=C(COc1ncnc2ccccc12)NC(=O)NCc1ccccc1 | inactive |
| Cc1cccc(N=C2NC(=O)CS2)c1C | inactive |
| CCN(CC)CCNc1ccc(Cl)cc1[N+](=O)[O-] | inactive |
| C=Cn1cc[n+](CC(=O)c2ccc(OC)c(OC)c2)c1 | inactive |
| CCc1ccc(N2C(=O)CN(S(=O)(=O)CC)CC2(C)C(=O)NC2CCCCC2)cc1 (stereo unspecified) | inactive |
| CCCOc1ccc(Cc2c(O)nc(N)[nH]c2=O)cc1C | inactive |
| Cc1nn(CC(=O)Nc2ccc(C#N)cc2)c(C)c1[N+](=O)[O-] | inactive |
| COc1ccc(S(=O)(=O)N2CCN(CC(=O)N3CCOCC3)CC2)cc1OC | inactive |
| Cc1ccc(C(=O)N/C(=C/C=C/c2ccccc2)C(=O)NCc2ccco2)cc1 | inactive |
| COc1ccccc1CNC(=O)CCCN1C(=O)NC2(CCCC2)C1=O | inactive |
| CC(C)C(NC(=O)C1CCC(C(C)(C)C)CC1)C(=O)NCCCN1CCCCC1 (stereo unspecified) | inactive |
| CCOc1cc(/C=C(\C#N)c2nc(-c3cccs3)c(NC(C)=O)s2)ccc1O | 3.66 µM (active) |
| CCCc1nnc(NC(=O)c2cccs2)s1 | inactive |
| O=c1oc(/C=C/c2ccccc2)nc2ccccc12 | inactive |

| SMILES | Potency |
| --- | --- |
| CCc1nc(-c2cc(S(=O)(=O)N3CCN(c4ccc(OC)cc4)CC3)ccc2OC)no1 | inactive |
| CCOC(=O)N1CCN(C(=O)CN(c2ccc(C)c(C)c2)S(=O)(=O)c2ccccc2)CC1 | inactive |
| NS(=O)(=O)c1cc2c(cc1Cl)NC(C(Cl)Cl)NS2(=O)=O (stereo unspecified) | inactive |
| CCOc1ccc(S(=O)(=O)Nc2ccc(OC)nc2)cc1 | 23.1 µM (active) |
| COCCN1C(=O)C(=O)/C(=C(/O)c2ccc(S(=O)(=O)N3CCCCC3)cc2)C1c1ccc(OC)c(OC)c1 (stereo unspecified) | inactive |
| O=C(CC[C@H]1O[C@@H](n2ccc(=O)[nH]c2=O)[C@H](O)[C@@H]1O)N[C@H](Cc1ccccc1)C(=O)NCc1ccco1 | inactive |
| NC1=C([N+](=O)[O-])C(c2ccccc2)C2=C(CCCC2=O)O1 (stereo unspecified) | inactive |
| Cc1cc(C(=O)NC2CCCc3c2cnn3-c2cccc(C)c2C)c(C)o1 (stereo unspecified) | 8.2 µM (active) |
| CCC(C)NC(=O)c1ccccc1NC(=O)c1ccccc1N(C)S(C)(=O)=O (stereo unspecified) | inactive |
| Cc1ccccc1N1CCN(C(=O)c2cccnc2)CC1 | inactive |
| COc1ccc(S(=O)(=O)NCCCCOc2ccc(Cl)cc2)cc1 | 2.06 µM (active) |
| CCOc1ccccc1NC(=S)C(=C([O-])c1ccc2c(c1)OCCO2)[n+]1ccc(CC)cc1 | 18.4 µM (active) |
| NC(=O)N/N=C\c1cccs1 | inactive |
| O=C(Nc1ccc(Cl)cc1)c1csc([C@H]2C[C@H](O)[C@@H](CO)O2)n1 | inactive |
| O=C(C[C@H]1CC[C@H]2[C@@H](COC[C@H](O)CN2C(=O)c2ccccn2)O1)N1CCN(c2ccccc2)CC1 | inactive |
| CC1CCN(C(=O)c2ccc(CSc3ccc(Cl)cc3)cc2)CC1 | 16.4 µM (active) |
| CSCCC(NC(=O)c1ccccc1)C(=O)N1CCN(Cc2ccc(Cl)cc2)CC1 (stereo unspecified) | 10.3 µM (active) |
| O=C(COC(=O)c1cc(S(=O)(=O)N2CCCCC2)ccc1Cl)NCc1ccco1 | inactive |
| O=S(=O)(Cc1ccc(Cl)cc1Cl)c1ccc(Cl)cc1 | 1.03 µM (active) |
| O=C(O)C1CCCN(S(=O)(=O)c2cccc3cccnc23)C1 (stereo unspecified) | inactive |
| O=C(Nc1cc(S(=O)(=O)N2CCOCC2)ccc1OCC(F)(F)F)c1ccc(N2CCCC2=O)cc1 | inactive |
| Cc1cc2oc(=O)cc(-c3ccccc3)c2c(C)c1-c1ccc(OC(F)(F)F)cc1 | 20.6 µM (active) |
| CCOc1ccc(N(CC(=O)OC)S(=O)(=O)c2c(C)noc2C)cc1 | inactive |
| CC1CC(C)CN(CCC(=O)Nc2ccc3c(c2)CCC3)C1 (stereo unspecified) | inactive |
| CC(C)c1ccc(/C=C/C(=O)NNC(=O)c2cccnc2)cc1 | inactive |
| O=C(O)c1ccccc1N=N/C(=N/Nc1cc(S(=O)(=O)O)ccc1O)c1ccccc1 | inactive |

| SMILES | Potency |
| --- | --- |
| CN(C)/N=C/c1cc(Cl)cc([N+](=O)[O-])c1O | inactive |
| Clc1ccc(-c2nnc(SCc3nc4ccccc4s3)o2)cc1 | inactive |
| COc1ccc(NC(=O)c2sccc2SCC#N)cc1 | inactive |
| O=C(C[C@H]1C[C@H](C(=O)N2CCOCC2)[C@@]2(CCC3CCCC3)c3[nH]c4ccc(Cl)cc4c3CCN2C1=O)NCc1ccco1 | 23.1 µM (active) |
| COc1ccc(Cc2nnnn2CC(=O)O)cc1 | inactive |
| Cc1ccc(Sc2cc(C(=O)c3ccccc3C(=O)O)ccc2[N+](=O)[O-])cc1 | inactive |
| Cc1nc2ccccc2c(=O)n1NC(=O)c1ccccc1 | inactive |
| COc1ccc(-n2nc(C(=O)NCC(=O)N3CCC(C(N)=O)CC3)c3ccccc3c2=O)cc1OC | inactive |
| Cc1nc2ccc(NC(=S)N3CCC(C)CC3)cc2nc1C | inactive |
| O=C(Cc1ccccc1)Nc1cccc(C(=O)N/N=C/c2ccco2)c1 | inactive |
| CCCC(=O)OCC(=O)Nc1cc(Cl)ccc1[N+](=O)[O-] | inactive |
| CCn1nc(C)c(CNC(=O)C2CCC(=O)N(Cc3cccc(F)c3)C2)c1C (stereo unspecified) | inactive |
| Cc1cc(=O)oc(C)c1C(=O)Nc1cnc2ccccc2c1 | inactive |
| CC1CN(C2CCCCC2)c2nc3c(c(=O)n(C)c(=O)n3C)n2C1 (stereo unspecified) | inactive |
| c1ccc(C(c2ccccc2)N2CCN(Cc3nnnn3C3CCCCC3)CC2)cc1 | 20.6 µM (active) |
| COc1cccc(OC)c1C(=O)N1CCN(Cc2cccnc2)CC1 | inactive |
| N#Cc1ccsc1NC(=O)CN1CCCCC1 | inactive |
| Cn1c(SCC(=O)c2ccc(F)cc2)nnc1-c1ccccn1 | inactive |
| C1=C(N2CCOCC2)/C(=C/c2nc3ccccc3[nH]2)CC1 | 23.1 µM (active) |
| O=S1(=O)C=C(SCCN2CCCC2)c2ccccc21 | inactive |
| CCOc1ccccc1N=C1NC(=O)CS1 | inactive |
| CCc1ccc(NC(=O)C(=O)N/N=C(\C)CC(=O)NCCOC)cc1 | inactive |
| Cc1ccc(S(=O)(=O)N2CCCC2C(=O)NCc2ccco2)cc1 (stereo unspecified) | inactive |
